# Laboratory results taken from PubChem BioAssay.
# Active and inactive are the calls of the source. Unless noted, the rule behind the calls is not given here.
# Legend:
# [1] = compounds binding Alexa647 anti-His antibody – biochemical, small-molecule microarray, 635 nm fluorescence, artefact control for SMM control protein annotation, primary screen (AID 1128); conditions: higher = more signal;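 note: score merges feature fluorescence with signal-to-noise for each printed compound spot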
# [2] = tested on: Human papillomavirus type 1a E7 protein (residues 1-88); test: HPV1a E7 small-molecule binders, primary screen, biochemical, small-molecule microarray, residues 1-88, 635 nm (AID 1129); conditions: small-molecule microarray binding, fluorescence 635 nm; higher = more signal
# [3] = biological target: Focal adhesion kinase 1 (Homo sapiens) (UniProt Q05397); test: PTK2 protein binding on printed compound slides – biochemical, small-molecule microarray, 635/667 nm fluorescence, BSA, DTT, primary screen (AID 1130); conditions: 635 nm fluorescence, higher = more signal;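 note: composite of spot emission at 667 nm and signal to noise over triplicate slides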
# [4] = tested on: Fibrinogen (Alexa647-labelled); test: Alexa647-fibrinogen binding to printed small molecules – biochemical, small-molecule microarray, 635/667 nm fluorescence, artefact control for SMM control-protein annotation, profiling panel (AID 1131); conditions: fibrinogen-A647 binding fluorescence, higher = more signal;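 note: z-score merges 667 nm fluorescence with per-spot signal-to-noise over triplicate slides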
# [5] = biological target: Follistatin (Homo sapiens) (UniProt P19883); test: FST protein binding to printed compounds – biochemical, small-molecule microarray, 635/667 nm fluorescence, primary screen (AID 1132); conditions: 635 nm fluorescence, higher = more signal
# [6] = biological target: Fibroblast growth factor 2 (Homo sapiens) (UniProt P09038); test: basic fibroblast growth factor binding to printed compounds – biochemical, small-molecule microarray, 635/667 nm fluorescence, primary screen (AID 1133); conditions: FGF2, fluorescence 635/667, higher = more signal
# [7] = JC-1 mitochondrial potential readout, lung cancer cells – cell-based, A549, JC-1 fluorescence, basal, 24 h, 100 nL, profiling panel (AID 1138); conditions: higher = more signal;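 note: A549 lung adenocarcinoma cells under basal conditions with no added stimulus; test concentration not given here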
# Lefty1 = Lefty1 protein binding to printed compounds – biochemical, small-molecule microarray, 635/667 nm fluorescence, primary screen (AID 1139); conditions: fluorescence 635/667, higher = more signal
# [8] = tested on: wheat germ agglutinin (Triticum aestivum), Alexa647-labelled; test: Alexa647-WGA lectin binding to printed small molecules – biochemical, small-molecule microarray, 635/667 nm fluorescence, artefact control for SMM control-protein annotation, profiling panel (AID 1140); conditions: WGA-A647 binding, 635 nm fluorescence, higher = more signal;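 note: score merges 667 nm feature emission with signal to noise over triplicate slides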
# [9] = biological target: Luciferin 4-monooxygenase (Photinus pyralis) (UniProt P08659); test: inhibition of purified Photinus pyralis luciferase – biochemical, luminescence, purified enzyme, 2006 set, primary screen (AID 1141); conditions: purified firefly luciferase, SteadyGlo luminescence, 30 min; higher = more signal, called active from +8 up or from −8 down;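 note: cell-free assay with purified firefly luciferase at 100 ng per well in PBS; test concentration not given here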
# [10] = tested on: Wnt5a (protein binding on small-molecule microarray); test: small molecules binding Wnt5a protein – biophysical, small-molecule microarray, 635/667 nm fluorescence, primary screen (AID 1142); conditions: 635 nm fluorescence, higher = more signal;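 note: fluorescence read at 667 nm with signal to noise per printed feature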
# [11] = ATP-based viability of Huh7 replicon cells – cell-based, CellTiter-Glo luminescence, basal, 48 h, cytotoxicity control for HCV replication inhibitor project, primary screen (AID 1143); conditions: higher = more signal, called active from +8 up or from −8 down;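 note: Huh7 hepatoma cells carrying a hepatitis C replication reporter with no stimulus; test concentration not given here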
# [12] = Pseudomonas biofilm growth suppression – PAO1 strain, BacTiter-Glo luminescence, LB-PBS, primary screen (AID 1144); conditions: P. aeruginosa PAO1 biofilm, 12 h, higher = more signal
# [13] = basal CRE-LacZ reporter activity in PC12 – cell-based, unstimulated, primary screen (AID 1145); conditions: no forskolin, luminescence, 4.5 h, higher = more signal, called active from +8 up or from −8 down
# [14] = forskolin-driven CRE-LacZ activity in PC12 – cell-based, CRE-LacZ reporter, forskolin-stimulated, primary screen (AID 1146); conditions: luminescence, 4.5 h, higher = more signal, called active from +8 up or from −8 down;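 note: PC12 cells with 6xCRE LacZ reporter stimulated by forskolin 10 µM; beta-galactosidase reporter signal reflecting CREB driven transcription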
# [15] = biological target: Streptavidin (Streptomyces avidinii) (UniProt P22629); test: compounds binding control protein streptavidin – biophysical, small-molecule microarray, 635/667 nm fluorescence, artefact control for SMM compound annotation, primary screen (AID 1147); conditions: higher = more signal;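 note: signal reflects streptavidin binding to arrayed compounds as a control protein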
# [16] = probe aInhba binding on compound microarray – biochemical, small-molecule microarray, 635/667 nm fluorescence, primary screen (AID 1148); conditions: higher = more signal;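 note: score merges 667nm spot fluorescence with signal-to-noise for antibody binding to printed compounds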
# Torsin-1A (Homo sapiens) [17] = biological target: Torsin-1A (Homo sapiens) (UniProt O14656); test: TOR1A wild-type binding on microarray – cell lysate, small-molecule microarray, lysate, 635/667 nm, primary screen (AID 1149); conditions: COS7 hTOR1A-WT lysate, 635 nm fluorescence, higher = more signal
# Torsin-1A (Homo sapiens) [18] = biological target: Torsin-1A (Homo sapiens) (UniProt O14656); test: torsin A mutant lysate binding on microarrays – cell lysate, small-molecule microarray, COS7 lysate, 635/667 nm fluorescence, primary screen (AID 1150); conditions: COS7 hTOR1A mutant lysate, 635 nm fluorescence, higher = more signal;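 note: score pools 667 nm emission and signal to noise measuring lysate protein binding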
# [19] = tested on: Sonic hedgehog protein (Shh); test: Sonic hedgehog microarray binding compounds – biochemical, small-molecule microarray, 635/667 nm fluorescence, primary screen (AID 1151); conditions: 635 nm fluorescence, higher = more signal;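 note: Shh protein binding to compounds spotted on small-molecule microarray slides; score combines spot fluorescence intensity with signal-to-noise across triplicate slides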
# Sequence of Follistatin (Homo sapiens) (P19883 whole entry, looked up): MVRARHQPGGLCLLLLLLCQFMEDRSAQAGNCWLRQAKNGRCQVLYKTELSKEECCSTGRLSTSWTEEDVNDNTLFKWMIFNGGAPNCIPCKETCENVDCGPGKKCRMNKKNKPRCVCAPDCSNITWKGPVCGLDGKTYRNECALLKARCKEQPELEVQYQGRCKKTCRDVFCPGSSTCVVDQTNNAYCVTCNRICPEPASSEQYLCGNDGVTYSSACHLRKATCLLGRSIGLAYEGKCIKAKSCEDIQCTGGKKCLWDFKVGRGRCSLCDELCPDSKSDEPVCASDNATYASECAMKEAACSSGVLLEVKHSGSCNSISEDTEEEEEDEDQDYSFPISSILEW
# Sequence of Luciferin 4-monooxygenase (Photinus pyralis) (P08659 whole entry, looked up): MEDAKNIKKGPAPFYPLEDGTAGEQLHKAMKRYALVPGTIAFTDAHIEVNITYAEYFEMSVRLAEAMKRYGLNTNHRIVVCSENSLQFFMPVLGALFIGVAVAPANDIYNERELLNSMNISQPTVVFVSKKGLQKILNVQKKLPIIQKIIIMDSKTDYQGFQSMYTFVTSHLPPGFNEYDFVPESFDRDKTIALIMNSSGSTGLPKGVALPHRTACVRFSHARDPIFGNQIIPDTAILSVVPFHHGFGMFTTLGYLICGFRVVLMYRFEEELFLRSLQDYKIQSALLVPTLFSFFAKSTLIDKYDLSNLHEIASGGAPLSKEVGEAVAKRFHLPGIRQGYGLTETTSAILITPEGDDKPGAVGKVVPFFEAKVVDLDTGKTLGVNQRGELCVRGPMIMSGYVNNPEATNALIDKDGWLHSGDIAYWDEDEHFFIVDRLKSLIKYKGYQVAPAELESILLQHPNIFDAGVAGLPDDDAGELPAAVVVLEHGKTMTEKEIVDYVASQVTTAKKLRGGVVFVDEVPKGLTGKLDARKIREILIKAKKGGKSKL
# Sequence of Focal adhesion kinase 1 (Homo sapiens) (Q05397 whole entry, looked up): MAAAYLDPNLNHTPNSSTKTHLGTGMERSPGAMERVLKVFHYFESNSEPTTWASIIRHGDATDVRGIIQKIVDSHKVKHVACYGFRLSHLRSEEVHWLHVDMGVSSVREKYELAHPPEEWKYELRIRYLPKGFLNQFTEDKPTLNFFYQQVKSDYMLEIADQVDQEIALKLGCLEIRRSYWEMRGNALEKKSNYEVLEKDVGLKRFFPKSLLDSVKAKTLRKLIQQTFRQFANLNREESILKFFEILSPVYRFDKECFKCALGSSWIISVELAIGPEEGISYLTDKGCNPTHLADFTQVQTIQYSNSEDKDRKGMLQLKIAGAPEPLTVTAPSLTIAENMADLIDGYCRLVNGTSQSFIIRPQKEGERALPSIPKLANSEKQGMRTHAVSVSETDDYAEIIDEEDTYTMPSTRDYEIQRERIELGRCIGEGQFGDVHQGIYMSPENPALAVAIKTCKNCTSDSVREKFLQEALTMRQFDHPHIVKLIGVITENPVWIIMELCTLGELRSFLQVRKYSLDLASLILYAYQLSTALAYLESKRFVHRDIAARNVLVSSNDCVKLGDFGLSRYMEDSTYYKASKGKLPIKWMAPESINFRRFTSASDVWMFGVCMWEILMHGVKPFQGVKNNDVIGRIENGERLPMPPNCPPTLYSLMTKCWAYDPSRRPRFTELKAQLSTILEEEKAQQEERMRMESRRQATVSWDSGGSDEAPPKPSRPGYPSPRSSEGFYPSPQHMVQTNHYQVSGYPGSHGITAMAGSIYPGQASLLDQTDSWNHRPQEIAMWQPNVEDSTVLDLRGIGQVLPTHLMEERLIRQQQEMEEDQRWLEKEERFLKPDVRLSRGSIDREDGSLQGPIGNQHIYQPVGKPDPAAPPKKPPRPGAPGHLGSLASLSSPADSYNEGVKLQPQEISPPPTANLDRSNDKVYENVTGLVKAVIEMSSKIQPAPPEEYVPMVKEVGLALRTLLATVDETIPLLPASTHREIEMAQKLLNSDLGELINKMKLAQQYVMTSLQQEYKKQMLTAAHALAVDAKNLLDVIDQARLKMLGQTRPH
# Sequence of Torsin-1A (Homo sapiens) (O14656 whole entry, looked up): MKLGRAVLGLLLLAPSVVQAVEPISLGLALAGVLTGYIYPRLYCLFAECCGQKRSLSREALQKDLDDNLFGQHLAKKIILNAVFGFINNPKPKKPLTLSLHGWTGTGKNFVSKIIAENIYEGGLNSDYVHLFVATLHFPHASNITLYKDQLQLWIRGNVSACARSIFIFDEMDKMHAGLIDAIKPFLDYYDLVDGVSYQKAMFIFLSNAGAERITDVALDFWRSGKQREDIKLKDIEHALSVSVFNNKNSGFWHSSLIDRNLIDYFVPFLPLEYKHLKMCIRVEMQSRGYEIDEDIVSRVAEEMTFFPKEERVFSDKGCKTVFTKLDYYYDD
# Sequence of Streptavidin (Streptomyces avidinii) (P22629 whole entry, looked up): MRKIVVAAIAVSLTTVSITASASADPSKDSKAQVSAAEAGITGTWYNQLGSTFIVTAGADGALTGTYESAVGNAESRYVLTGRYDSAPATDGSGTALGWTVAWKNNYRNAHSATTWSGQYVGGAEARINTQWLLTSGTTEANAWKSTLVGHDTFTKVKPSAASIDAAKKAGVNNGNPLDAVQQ
# Sequence of Fibroblast growth factor 2 (Homo sapiens) (P09038 whole entry, looked up): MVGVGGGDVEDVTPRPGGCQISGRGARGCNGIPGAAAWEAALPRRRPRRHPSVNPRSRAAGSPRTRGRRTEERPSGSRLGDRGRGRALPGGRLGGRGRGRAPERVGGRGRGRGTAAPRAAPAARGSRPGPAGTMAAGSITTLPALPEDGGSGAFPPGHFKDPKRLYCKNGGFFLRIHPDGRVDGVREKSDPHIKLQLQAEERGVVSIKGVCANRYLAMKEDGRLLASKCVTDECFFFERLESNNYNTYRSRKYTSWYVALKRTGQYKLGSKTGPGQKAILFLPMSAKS
SMILES,composite z-score [1],composite z-score [2],composite z-score [3],composite z-score [4],composite z-score [5],composite z-score [6],z-score [7],composite z-score (Lefty1),composite z-score [8],z-score [9],composite z-score [10],z-score [11],z-score [12],z-score [13],z-score [14],composite z-score [15],composite z-score [16],composite z-score (Torsin-1A (Homo sapiens) [17]),composite z-score (Torsin-1A (Homo sapiens) [18]),composite z-score [19]
C/C=C/[C@@H](CCn1cc([C@H](O)c2ccccc2)nn1)[Si](C)(C)c1ccc(OC)cc1,0.0974,-0.253,0.0213,-0.267,-0.673,-0.62,0.947,-0.337,0.418,0.273 (inactive),0.303,-3.67 (inactive),0.214 (inactive),3.3 (inactive),0.128 (inactive),-0.514,-0.253,0.154,-0.575,-0.0723
O=C1OCC=C[C@H]2OC34C=CCN(CCN5CCOCC5)C(=O)[C@H]3N(CCCCCO)C(=O)[C@@H]4[C@@H]12 (stereo not given in full),2.23,-0.277,0.311,-0.155,-0.307,-0.12,-0.829,-0.0262,0.28,-0.346 (inactive),-0.304,0.0976 (inactive),0.0824 (inactive),2.22 (inactive),-0.555 (inactive),0.257,-0.128,-0.419,0.11,0.175
C=CCN1C(=O)[C@@]2(O[C@@H](CCn3cc([C@H](O)c4ccccc4)nn3)[C@H]([Si](C)(C)c3ccc(OC)cc3)[C@H]2C)c2cc(NC(=O)c3ccc(OC)cc3)ccc21,0.623,0.931,0.386,0.0475,0.987,0.518,0.763,0.628,-0.191,0.427 (inactive),0.192,-3.14 (inactive),-0.527 (inactive),3.97 (inactive),0.35 (inactive),0.429,-0.128,-0.0041,-0.0819,1.32
CCCCC(O)C1C=CC2C(=O)N(Cc3ccccc3)C(=O)C2N1n1cnnc1 (stereo not given),2.39,0.433,0.242,0.892,0.457,-0.0025,-0.721,0.289,0.652,1.48 (inactive),0.0687,-4.01 (inactive),-0.372 (inactive),0.519 (inactive),-0.422 (inactive),0.416,-0.0477,0.0569,-0.459,0.22
CCOC(=O)C1=CC[C@@H](c2ccccc2)N(S(=O)(=O)c2ccc(C)cc2)[C@H]1C=C(C)C,0.875,1.22,0.503,0.911,0.97,0.481,2.58,0.811,0.546,2.12 (inactive),0.367,-4.76 (inactive),0.514 (inactive),-0.378 (inactive),0.807 (inactive),1.44,0.246,0.258,1.46,0.839
[N-]=[N+]=NCc1ccccc1C[C@]1(C(=O)NCCN2CCOCC2)N=C(c2ccc(OCCCO)cc2)O[C@H]1c1ccccc1,0.478,1.22,0.378,1.01,1.39,0.473,1.02,0.649,0.556,0.375 (inactive),0.461,-4.59 (inactive),-1.63 (inactive),1.11 (inactive),-0.838 (inactive),-0.0127,0.364,1.39,0.531,1.1
CC[C@@H]1[C@@H]2C3C(=O)N(CC)C(=O)C3CC(=O)[C@@H]2[C@H](c2ccc(C)cc2)N1S(=O)(=O)c1ccc(C)cc1 (stereo not given in full),0.189,1.2,0.381,-0.826,0.573,-0.415,-0.0765,0.417,0.519,1.46 (inactive),0.513,-3.1 (inactive),-1.88 (inactive),-0.424 (inactive),-0.42 (inactive),0.492,-0.0523,-0.087,0.645,1.18
COC(=O)[C@]1(Cc2ccccc2CN=[N+]=[N-])N=C(c2ccc(OCCCO)cc2)O[C@@H]1c1ccccc1,0.652,-1.81,-0.435,0.0713,-0.562,-0.782,-0.0525,-0.429,0.441,-1.02 (inactive),-0.311,-4.69 (inactive),0.211 (inactive),4.85 (inactive),0.56 (inactive),-1.05,-0.0407,-2.51,-1.33,-1.19
COC(=O)[C@]1(Cc2ccccc2N=[N+]=[N-])N=C(c2ccc(OCCCO)cc2)O[C@@H]1c1ccccc1,0.334,1.09,-0.141,0.215,0.313,-0.101,1.02,-0.489,0.244,-2.2 (inactive),0.0416,-5.29 (inactive),-0.566 (inactive),2.59 (inactive),15.8 (active),-0.189,0.125,-0.53,-0.23,-0.148
